Whole data set: some 8,300 sequences, median “log2 fold change of degron read counts, EGFP-low vs EGFP+ sorted cells (limma voom), compound-induced degradation” near -1.1, cut for the highest 2% near 3.2. The sample as a whole holds a higher share of the highest values than the screen did.
T1: CRBN, Q96SW2
T1 chain: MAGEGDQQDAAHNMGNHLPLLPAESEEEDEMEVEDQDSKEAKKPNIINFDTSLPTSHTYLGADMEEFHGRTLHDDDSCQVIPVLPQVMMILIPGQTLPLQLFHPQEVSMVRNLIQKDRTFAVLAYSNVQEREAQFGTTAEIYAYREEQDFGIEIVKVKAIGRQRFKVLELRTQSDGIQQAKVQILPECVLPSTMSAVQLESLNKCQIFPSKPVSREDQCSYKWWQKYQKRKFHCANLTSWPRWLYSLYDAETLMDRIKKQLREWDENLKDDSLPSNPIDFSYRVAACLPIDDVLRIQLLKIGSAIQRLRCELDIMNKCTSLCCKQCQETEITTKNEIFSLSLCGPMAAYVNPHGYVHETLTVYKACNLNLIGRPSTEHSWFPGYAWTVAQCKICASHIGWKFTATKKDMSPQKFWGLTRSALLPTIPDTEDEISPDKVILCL


Molecular target: T1, CRBN, Q96SW2
Assay: log2 fold change of degron read counts, EGFP-low vs EGFP+ sorted cells (limma voom), compound-induced degradation; higher = more compound-induced degradation of the degron-EGFP fusion; degrons are variants of IKZF1/3 zinc finger 2; compound dose not given here
Settings: Jurkat, 18 h
[1] = compound: compound 19 (5-tert-butyl-thalidomide)
[2] = compound: compound 22 (5-morpholino-thalidomide)
[3] = compound: compound 33 (diphenyl IMiD analogue)
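Note: pooled lentiviral library of zinc finger degron-EGFP fusions in mCherry-positive Jurkat cells, FACS-sorted after compound exposure, with degron abundance counted by next-generation sequencing.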

Sequence	log2 fold change of degron read counts [1]	log2 fold change of degron read counts [2]	log2 fold change of degron read counts [3]	log2 fold change of degron read counts (compound: thalidomide)
FVCPICGRNFTQKGNLLRHIKL [46F_47V_49P_50I_52G_53R_54N_55F_67L_, Q9UKT9]	-1.5	0.0165	-0.308	1.47
FDCNICGAGFTQKGNLLRHIKL [46F_47D_49N_50I_52G_53A_54G_55F_67L_, Q9UKT9]	-0.56	-1.59	-0.734	-0.131
FGCNQCGRQFTQKGNLLRHIKL [46F_47G_49N_50Q_52G_53R_54Q_55F_67L_, Q9UKT9]	-1.78	-3.61	-1.87	-1.99
FECNQCGAQFTQKGNLLRHIKL [46F_47E_49N_50Q_52G_53A_54Q_55F_67L_, Q9UKT9]	-3.22	-3.17	-2.23	-1.78
FLCEVCGAVFTQKGNLLRHIKL [46F_47L_49E_50V_52G_53A_54V_55F_67L_, Q9UKT9]	-1.19	-1.32	0.896	1.47
FTCEVCGAVFTQKGNLLRHIKL [46F_47T_49E_50V_52G_53A_54V_55F_67L_, Q9UKT9]	-0.209	1.43	1.81	2.36
FACEVCGAVFTQKGNLLRHIKL [46F_47A_49E_50V_52G_53A_54V_55F_67L_, Q9UKT9]	3.24	2.04	1.3	0.155
FVCEVCGAVFTQKGNLLRHIKL [46F_47V_49E_50V_52G_53A_54V_55F_67L_, Q9UKT9]	-0.567	1.18	2.1	2.01
FQCEVCGAVFTQKGNLLRHIKL [46F_47Q_49E_50V_52G_53A_54V_55F_67L_, Q9UKT9]	-0.43	2.76	2.39	3.71
FFCEVCGAVFTQKGNLLRHIKL [46F_47F_49E_50V_52G_53A_54V_55F_67L_, Q9UKT9]	2.87	3.44	1.92	1.04
FKCEVCGAVFTQKGNLLRHIKL [46F_47K_49E_50V_52G_53A_54V_55F_67L_, Q9UKT9]	-2.3	-3.46	-2.84	-1.47
FHCEVCGAVFTQKGNLLRHIKL [46F_47H_49E_50V_52G_53A_54V_55F_67L_, Q9UKT9]	0.991	1.24	1.22	-0.292
FDCEVCGAVFTQKGNLLRHIKL [46F_47D_49E_50V_52G_53A_54V_55F_67L_, Q9UKT9]	-0.0916	-0.965	0.432	0.0687
FCCEVCGAVFTQKGNLLRHIKL [46F_47C_49E_50V_52G_53A_54V_55F_67L_, Q9UKT9]	1.18	1.8	2.68	1.79
FWCEVCGAVFTQKGNLLRHIKL [46F_47W_49E_50V_52G_53A_54V_55F_67L_, Q9UKT9]	2.83	3.43	2.51	0.594
FSCEVCGAVFTQKGNLLRHIKL [46F_47S_49E_50V_52G_53A_54V_55F_67L_, Q9UKT9]	2.19	1.99	2.31	0.741
FRCSVCGHRFTQKGNLLRHIKL [46F_47R_49S_50V_52G_53H_54R_55F_67L_, Q9UKT9]	-2.02	-2.85	-2.44	-2.23
FYCNQCGHGFTQKGNLLRHIKL [46F_47Y_49N_50Q_52G_53H_54G_55F_67L_, Q9UKT9]	-2.38	-2.88	-2.5	-2.33
FNCDVCGAIFTQKGNLLRHIKL [46F_47N_49D_50V_52G_53A_54I_55F_67L_, Q9UKT9]	-1.74	-3.02	-1.86	-2.46
FWCEQCGAKFTQKGNLLRHIKL [46F_47W_49E_50Q_52G_53A_54K_55F_67L_, Q9UKT9]	2.4	1.97	-0.464	-0.551
LMCNQCGFMCTQKGNLLRHIKL [46L_47M_49N_50Q_52G_53F_54M_55C_67L_, Q9UKT9]	-1.58	-1.89	-0.98	-1.42
FSCDVCGATFTQKGNLLRHIKL [46F_47S_49D_50V_52G_53A_54T_55F_67L_, Q9UKT9]	0.618	0.269	0.317	-0.694
FDCEICGHGFTQKGNLLRHIKL [46F_47D_49E_50I_52G_53H_54G_55F_67L_, Q9UKT9]	-3.03	-3.17	-3	-2.57
FSCEICGHVFTQKGNLLRHIKL [46F_47S_49E_50I_52G_53H_54V_55F_67L_, Q9UKT9]	-2.99	-2.93	-2.63	-2.67
FYCDQCGAIFTQKGNLLRHIKL [46F_47Y_49D_50Q_52G_53A_54I_55F_67L_, Q9UKT9]	-1.03	-1.1	-1.87	-2.56
FFCPICGAGFTQKGNLLRHIKL [46F_47F_49P_50I_52G_53A_54G_55F_67L_, Q9UKT9]	3.02	2.16	1.63	0.485
FYCEVCGAVFTQKGNLLRHIKL [46F_47Y_49E_50V_52G_53A_54V_55F_67L_, Q9UKT9]	3.58	3.79	2.82	0.689
FMCEVCGAVFTQKGNLLRHIKL [46F_47M_49E_50V_52G_53A_54V_55F_67L_, Q9UKT9]	-1.47	-0.776	2.27	0.961
FECEVCGAVFTQKGNLLRHIKL [46F_47E_49E_50V_52G_53A_54V_55F_67L_, Q9UKT9]	-0.492	-0.885	1.58	2.31
